Measured values published in PubChem BioAssay (EPA / NIEHS).
Several values for one entry are separate records, joined by “and”; a condition that tells them apart may be missing. Identical values can stand only once. The source holds several records for some structures; these can differ, active in one and inactive in another. Activity calls are given as the source filed them. The calls were made as follows: active = hit-call score of the fitted dose curve at least 0.9, where 1 is the maximum; inactive = score below 0.9.

Assays:
[1] = ATG_GRE_CIS: Attagene CIS-FACTORIAL HepG2 Assay for human Glucocorticoid Response Elements (GRE) (AID 2282947); conditions: HepG2 GRE cis-reporter, Attagene multiplex mRNA; actives raise or lower the signal
Method in brief: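 HepG2, transient cis-reporter transfection, 24 h. Reporter mRNA: RT-PCR then CE, fluorescence. Fit both directions vs DMSO.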

[2] = ATG_ISRE_CIS: Attagene CIS-FACTORIAL HepG2 Assay for human Interferon Regulatory Factor 1 (IRF1) binding to an Interferon-Stimulated Response Element (ISRE) (AID 2282948); conditions: HepG2 ISRE cis-reporter (Attagene), mRNA transcription readout; actives raise or lower the signal
Method in brief: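 Endogenous transcription factor activity read as reporter transcript abundance via RT-PCR and capillary electrophoresis. HepG2 cells transiently transfected, 24 h chemical exposure. Gain or loss fitted against DMSO baseline.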

[3] = ATG_M_06_CIS: Attagene CIS-FACTORIAL HepG2 Assay for M06 Transcription Factor (Internal Marker) (AID 2282950); conditions: HepG2 Attagene CIS-FACTORIAL M06 internal marker reporter; actives raise or lower the signal
Method in brief: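 Measured 24 h post-dosing in transiently transfected HepG2 cells, this internal-marker endpoint reports reporter mRNA via RT-PCR with fluorescent primer extension and capillary electrophoresis. DMSO served as negative control and baseline for bidirectional fitting.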

[4] = molecular target: Hypoxia-inducible factor 1-alpha (Homo sapiens) (UniProt Q16665); experiment: ATG_HIF1a_CIS: Attagene CIS-FACTORIAL HepG2 Assay for human Hypoxia Inducible Factor 1 (HIF1A) (AID 2282951); conditions: HepG2 Attagene cis-factorial HIF1a reporter transcription; actives raise or lower the signal
Hypoxia-inducible factor 1-alpha (Homo sapiens), sequence (Q16665 whole entry, looked up): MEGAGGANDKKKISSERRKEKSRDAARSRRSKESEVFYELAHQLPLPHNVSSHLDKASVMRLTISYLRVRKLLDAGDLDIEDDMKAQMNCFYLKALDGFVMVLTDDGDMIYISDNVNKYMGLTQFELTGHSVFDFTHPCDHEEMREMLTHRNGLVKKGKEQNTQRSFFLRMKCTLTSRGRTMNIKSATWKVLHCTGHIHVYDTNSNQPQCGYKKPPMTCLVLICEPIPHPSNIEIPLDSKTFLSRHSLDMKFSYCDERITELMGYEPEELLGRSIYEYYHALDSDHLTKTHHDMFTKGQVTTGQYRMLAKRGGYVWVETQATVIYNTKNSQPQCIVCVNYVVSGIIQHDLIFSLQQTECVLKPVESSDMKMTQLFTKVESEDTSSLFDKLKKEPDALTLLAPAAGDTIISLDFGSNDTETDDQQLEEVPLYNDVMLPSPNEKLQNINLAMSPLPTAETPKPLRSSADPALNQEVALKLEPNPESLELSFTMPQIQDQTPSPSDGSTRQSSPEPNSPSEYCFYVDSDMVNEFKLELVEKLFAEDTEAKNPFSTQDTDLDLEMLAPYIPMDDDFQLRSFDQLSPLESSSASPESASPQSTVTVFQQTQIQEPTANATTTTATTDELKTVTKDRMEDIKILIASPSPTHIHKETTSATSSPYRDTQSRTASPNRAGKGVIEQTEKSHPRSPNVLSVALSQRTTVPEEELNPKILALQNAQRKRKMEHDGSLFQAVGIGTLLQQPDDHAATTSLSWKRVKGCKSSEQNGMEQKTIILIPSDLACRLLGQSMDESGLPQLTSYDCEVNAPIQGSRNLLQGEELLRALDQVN
Method in brief: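 RT-PCR/capillary electrophoresis fluorescence readout of reporter transcripts from endogenous-TF-driven cis elements in transfected HepG2 cells, 24 h exposure; activity fitted in both directions against DMSO controls.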

[5] = molecular target: Hepatocyte nuclear factor 6 (Homo sapiens) (UniProt Q9UBC0); experiment: ATG_HNF6_CIS: Attagene CIS-FACTORIAL HepG2 Assay for human Hepatocyte Nuclear Factor 6 (HNF6) (AID 2282952); conditions: HepG2 Attagene cis-factorial HNF6 reporter transcription; actives raise or lower the signal
Hepatocyte nuclear factor 6 (Homo sapiens), sequence (Q9UBC0 whole entry, looked up, the tested form may be a part): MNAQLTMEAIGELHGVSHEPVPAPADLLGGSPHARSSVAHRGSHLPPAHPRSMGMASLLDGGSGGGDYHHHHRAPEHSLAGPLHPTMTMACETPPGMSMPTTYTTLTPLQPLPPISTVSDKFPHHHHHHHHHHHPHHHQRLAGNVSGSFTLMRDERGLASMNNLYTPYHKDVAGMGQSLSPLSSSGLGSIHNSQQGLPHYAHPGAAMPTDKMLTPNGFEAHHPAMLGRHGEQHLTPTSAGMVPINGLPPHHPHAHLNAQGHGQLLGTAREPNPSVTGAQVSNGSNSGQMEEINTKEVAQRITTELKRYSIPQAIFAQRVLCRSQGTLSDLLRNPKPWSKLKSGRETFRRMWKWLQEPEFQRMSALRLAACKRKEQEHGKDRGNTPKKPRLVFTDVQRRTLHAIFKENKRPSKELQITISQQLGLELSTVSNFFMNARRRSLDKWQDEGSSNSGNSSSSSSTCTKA
Method in brief: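 Using cis-element reporters in HepG2 liver cells, the assay tracks endogenous factor-driven transcription 24 h post-dosing. Signal comes from 6-FAM-labelled, HpaI-digested RT-PCR fragments, with gain or loss scored against DMSO.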

[6] = molecular target: Heat shock factor protein 1 (Homo sapiens) (UniProt Q00613); experiment: ATG_HSE_CIS: Attagene CIS-FACTORIAL HepG2 Assay for human Heat Shock Transcription Factor 1 (HSE) (AID 2282953); conditions: HepG2 HSE cis-reporter, Attagene RNA transcription; actives raise or lower the signal
Heat shock factor protein 1 (Homo sapiens), sequence (Q00613 whole entry, looked up): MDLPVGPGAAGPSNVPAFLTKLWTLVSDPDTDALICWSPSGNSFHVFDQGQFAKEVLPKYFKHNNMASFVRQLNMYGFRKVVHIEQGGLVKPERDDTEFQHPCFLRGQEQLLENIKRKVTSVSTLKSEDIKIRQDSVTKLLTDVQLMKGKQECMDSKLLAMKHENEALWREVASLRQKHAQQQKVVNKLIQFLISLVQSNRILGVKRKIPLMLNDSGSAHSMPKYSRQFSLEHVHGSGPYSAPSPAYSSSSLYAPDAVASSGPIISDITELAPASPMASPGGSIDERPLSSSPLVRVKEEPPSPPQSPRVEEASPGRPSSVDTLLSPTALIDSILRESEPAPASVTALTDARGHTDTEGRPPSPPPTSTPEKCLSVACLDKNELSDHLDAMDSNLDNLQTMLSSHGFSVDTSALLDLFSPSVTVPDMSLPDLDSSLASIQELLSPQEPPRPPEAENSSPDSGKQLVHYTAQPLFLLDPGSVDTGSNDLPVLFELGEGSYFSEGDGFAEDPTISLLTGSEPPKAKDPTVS
Method in brief: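 Reporter mRNA induction in HepG2 is measured 24 h after dosing, using transiently transfected multiplexed cis-regulated reporter units. Signal comes from capillary electrophoresis of labelled RT-PCR products, with DMSO as negative control.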

[7] = ATG_MRE_CIS: Attagene CIS-FACTORIAL HepG2 Assay for human Metal Responsive Element (MRE) (AID 2282954); conditions: HepG2 MRE cis-reporter transcription, Attagene multiplex; actives raise or lower the signal
Method in brief: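 Readout: capillary electrophoresis of 6-FAM-labelled, HpaI-digested RT-PCR reporter products. System: HepG2 cells carrying transient multiplexed cis reporters, dosed 24 h. Analysis: bidirectional fit, DMSO baseline.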

[8] = ATG_PXRE_CIS: Attagene CIS-FACTORIAL HepG2 Assay for human Pregnane X Receptor Element (PXRE) (AID 2282957); conditions: HepG2 Attagene CIS-FACTORIAL PXRE reporter, mRNA; actives raise or lower the signal
Method in brief: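 Using HepG2 transfected with multiple reporter transcription units, endogenous factor-driven transcription was scored as reporter mRNA after 24 h exposure.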

[9] = ATG_RORE_CIS: Attagene CIS-FACTORIAL HepG2 Assay for human RAR-related Orphan Receptor Element (RORE) (AID 2282959); conditions: HepG2 Attagene cis-factorial RORE reporter, mRNA; actives raise or lower the signal
Method in brief: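 Readout: fluorescent reporter mRNA by RT-PCR plus capillary electrophoresis, 24 h after dosing transfected HepG2 cells. Endogenous transcription factor activity on a cis promoter element is measured. Gain or loss of signal fitted against DMSO.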

[10] = ATG_Sox_CIS: Attagene CIS-FACTORIAL HepG2 Assay for human SRY-box transcription factor (SOX) (AID 2282960); conditions: HepG2 Attagene cis-factorial SOX reporter, mRNA; actives raise or lower the signal
Method in brief: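 Read-out: fluorescent RT-PCR products of SOX1-linked reporter transcripts resolved by capillary electrophoresis, fitted bidirectionally against DMSO. Transiently transfected HepG2 cells, 24 h after chemical exposure, endogenous transcription factor activity.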

[11] = molecular target: Transcription factor Sp1 (Homo sapiens) (UniProt P08047); experiment: ATG_Sp1_CIS: Attagene CIS-FACTORIAL HepG2 Assay for human Specificity Protein 1 (Sp1) (AID 2282961); conditions: HepG2 Sp1 cis-reporter transcription, actives raise or lower the signal
Transcription factor Sp1 (Homo sapiens), sequence (P08047 whole entry, looked up): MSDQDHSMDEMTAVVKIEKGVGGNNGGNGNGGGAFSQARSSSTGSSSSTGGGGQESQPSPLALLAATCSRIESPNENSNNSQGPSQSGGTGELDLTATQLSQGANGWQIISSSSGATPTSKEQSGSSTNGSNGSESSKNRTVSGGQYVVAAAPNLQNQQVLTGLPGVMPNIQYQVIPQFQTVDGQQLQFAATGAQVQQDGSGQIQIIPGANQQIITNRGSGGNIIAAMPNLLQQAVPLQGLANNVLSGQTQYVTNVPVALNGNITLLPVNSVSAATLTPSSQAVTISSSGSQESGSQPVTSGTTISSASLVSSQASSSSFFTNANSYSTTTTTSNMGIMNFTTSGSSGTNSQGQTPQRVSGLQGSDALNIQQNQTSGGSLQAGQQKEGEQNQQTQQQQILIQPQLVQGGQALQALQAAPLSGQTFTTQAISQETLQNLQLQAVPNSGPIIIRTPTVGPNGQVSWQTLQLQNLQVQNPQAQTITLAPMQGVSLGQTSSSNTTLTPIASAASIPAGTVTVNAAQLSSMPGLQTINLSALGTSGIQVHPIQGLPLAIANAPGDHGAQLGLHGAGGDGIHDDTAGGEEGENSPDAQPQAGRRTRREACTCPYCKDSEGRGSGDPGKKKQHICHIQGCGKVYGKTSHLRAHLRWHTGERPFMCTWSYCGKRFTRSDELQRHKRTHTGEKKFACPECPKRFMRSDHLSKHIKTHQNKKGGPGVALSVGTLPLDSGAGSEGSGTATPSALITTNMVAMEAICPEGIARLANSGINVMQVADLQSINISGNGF
Method in brief: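 Read-out: fluorescence of 6-FAM-labeled, HpaI-digested RT-PCR products separated by capillary electrophoresis. HepG2 cells carried transfected cis-element reporter units and were exposed to chemicals for 24 h; gain or loss of signal fitted relative to DMSO.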

[12] = ATG_SREBP_CIS: Attagene CIS-FACTORIAL HepG2 Assay for human Sterol Regulatory Element Binding (SREBP) (AID 2282962); conditions: HepG2 Attagene cis-factorial SREBP reporter, mRNA; actives raise or lower the signal
Method in brief: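 Endogenous SREBP activity read as cis-element-driven reporter transcript in transiently transfected HepG2, 24 h post-dosing; quantified via RT-PCR plus capillary electrophoresis of fluorescent fragments. Gain or loss of signal fitted relative to DMSO baseline.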

[13] = ATG_TA_CIS: Attagene CIS-FACTORIAL HepG2 Assay for human TA Basal Promoter (AID 2282964); conditions: HepG2 Attagene CIS-factorial TA basal promoter reporter; actives raise or lower the signal
Method in brief: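 Cis-factorial format in HepG2: reporters report endogenous factors, not chimeric Gal4 fusions. After 24 h treatment, reporter transcripts were measured by RT-PCR-capillary electrophoresis fluorescence, analysed bidirectionally versus DMSO.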

[14] = ATG_TCF_b_cat_CIS: Attagene CIS-FACTORIAL HepG2 Assay for human T-Cell-Factor with beta-catenin (TCF/b-cat) (AID 2282965); conditions: HepG2 TCF/beta-catenin cis-reporter transcription, actives raise or lower the signal
Method in brief: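 HepG2 cells transiently transfected with multiple cis-promoter-regulated reporter transcription units, so endogenous transcription factor activity is measured. Reporter mRNA read 24 hours after dosing by RT-PCR, fluorescent labelling and capillary electrophoresis; bidirectional fitting against DMSO.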

[15] = ATG_TAL_CIS: Attagene CIS-FACTORIAL HepG2 Assay for human TAL Basal Promoter (AID 2282966); conditions: HepG2 Attagene cis-factorial TAL promoter reporter; actives raise or lower the signal;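 also: background control endpoint measuring basal TAL promoter reporter mRNA not a specific factor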
Method in brief: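 After 24 hours of chemical exposure, transfected HepG2 cells yielded RNA that was converted to 6-FAM-labelled, HpaI-digested reporter fragments for capillary electrophoresis. Values derive from bidirectional fitting against DMSO controls.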

[16] = ATG_M_32_CIS: Attagene CIS-FACTORIAL HepG2 Assay for M32 Transcription Factor (Internal Marker) (AID 2282949); conditions: HepG2 Attagene cis-factorial M32 reporter, mRNA; actives raise or lower the signal;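 also: background control marker of the multiplexed CIS panel rather than a real target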
Method in brief: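 Transient MRTU transfection of HepG2; 24 h compound treatment; TriZol RNA, oligo(dT) RT, reporter PCR, 6-FAM primer extension, HpaI cut, CE. Gain/loss of signal vs DMSO.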

[17] = ATG_PBREM_CIS: Attagene CIS-FACTORIAL HepG2 Assay for human Phenobarbital-responsive Enhancer Module (PBREM) (AID 2282955); conditions: HepG2 PBREM cis-reporter, Attagene multiplexed transcription; actives raise or lower the signal
Method in brief: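 Reporter mRNA read by RT-PCR, 6-FAM primer extension, HpaI digestion and capillary electrophoresis. Transfected HepG2 cells, 24 h compound exposure. Gain or loss of signal fitted bidirectionally relative to DMSO baseline.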

[18] = molecular target: Paired box protein Pax-6 (Homo sapiens) (UniProt P26367); experiment: ATG_Pax6_CIS: Attagene CIS-FACTORIAL HepG2 Assay for human Paired Box 6 (PAX6) (AID 2282956); conditions: HepG2 CIS-FACTORIAL PAX6 reporter transcription, RNA readout; actives raise or lower the signal
Paired box protein Pax-6 (Homo sapiens), sequence (P26367 whole entry, looked up): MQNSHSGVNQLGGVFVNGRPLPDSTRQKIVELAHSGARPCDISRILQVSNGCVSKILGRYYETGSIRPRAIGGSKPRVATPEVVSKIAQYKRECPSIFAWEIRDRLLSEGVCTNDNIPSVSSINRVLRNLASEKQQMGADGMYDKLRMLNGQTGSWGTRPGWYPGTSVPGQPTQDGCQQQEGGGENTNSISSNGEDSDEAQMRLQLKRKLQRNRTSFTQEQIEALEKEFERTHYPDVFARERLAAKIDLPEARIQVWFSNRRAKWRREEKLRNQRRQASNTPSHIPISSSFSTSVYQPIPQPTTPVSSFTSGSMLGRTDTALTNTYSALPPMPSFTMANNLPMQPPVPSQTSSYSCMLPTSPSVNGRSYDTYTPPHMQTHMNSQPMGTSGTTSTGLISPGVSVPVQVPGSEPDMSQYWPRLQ
Method in brief: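 Read-out is reporter transcript level, measured by RT-PCR with fluorescent primer extension and capillary electrophoresis after 24 h dosing of transfected HepG2 cells. Activity in either direction fitted relative to DMSO control.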

[19] = ATG_PPRE_CIS: Attagene CIS-FACTORIAL HepG2 Assay for human Peroxisome Proliferator-activated Response Element (PPRE) (AID 2282958); conditions: HepG2 PPRE cis-element reporter, Attagene transcription factor profiling; actives raise or lower the signal
Method in brief: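 Read-out: fluorescent reporter mRNA fragments resolved by capillary electrophoresis after RT-PCR. HepG2 cells carried transiently transfected PPRE-driven cis reporter constructs and were dosed for 24 h; gain or loss of signal fitted relative to DMSO.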

[20] = molecular target: Signal transducer and activator of transcription 3 (Homo sapiens) (UniProt P40763); experiment: ATG_STAT3_CIS: Attagene CIS-FACTORIAL HepG2 Assay for human Signal Transducer and Activator of Transcription 3 (STAT3) (AID 2282963); conditions: HepG2, Attagene cis-factorial STAT3 reporter transcription; actives raise or lower the signal
Signal transducer and activator of transcription 3 (Homo sapiens), sequence (P40763 whole entry, looked up): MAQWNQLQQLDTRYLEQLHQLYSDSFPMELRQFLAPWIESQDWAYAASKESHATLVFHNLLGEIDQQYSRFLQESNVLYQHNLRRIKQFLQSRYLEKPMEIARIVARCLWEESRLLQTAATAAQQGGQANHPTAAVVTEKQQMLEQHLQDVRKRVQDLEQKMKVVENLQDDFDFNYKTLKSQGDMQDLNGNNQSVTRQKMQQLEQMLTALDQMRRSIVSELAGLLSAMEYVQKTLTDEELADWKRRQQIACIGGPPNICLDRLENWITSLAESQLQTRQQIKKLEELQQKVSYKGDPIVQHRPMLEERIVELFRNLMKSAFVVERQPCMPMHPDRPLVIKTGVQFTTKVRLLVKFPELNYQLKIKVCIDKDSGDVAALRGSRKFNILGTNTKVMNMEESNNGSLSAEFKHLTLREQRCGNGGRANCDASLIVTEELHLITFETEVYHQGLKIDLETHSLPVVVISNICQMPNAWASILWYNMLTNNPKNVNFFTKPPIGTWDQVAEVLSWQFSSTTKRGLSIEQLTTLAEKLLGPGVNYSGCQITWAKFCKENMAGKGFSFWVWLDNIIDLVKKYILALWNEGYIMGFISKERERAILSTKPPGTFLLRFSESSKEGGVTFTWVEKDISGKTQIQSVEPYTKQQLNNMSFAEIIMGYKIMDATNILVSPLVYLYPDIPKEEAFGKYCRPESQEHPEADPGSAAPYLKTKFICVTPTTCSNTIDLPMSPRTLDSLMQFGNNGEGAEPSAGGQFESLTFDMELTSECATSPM
Method in brief: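 Uses human liver HepG2 transiently carrying cis-regulated reporter transcription units. Following 24 h dosing, reporter mRNA induction was detected by RT-PCR and capillary electrophoresis, analysed bidirectionally versus DMSO.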

Measured: AC50

S=C(S)NCCNC(=S)S.[Mn+2].[S-]C([S-])=NCCN=C([S-])[S-].[Zn+2]
inactive: [1] | [2] | [3] | [4] | [5] | [6] | [7] | [8] | [9] | [10] | [11] | [12] | [13] | [14] | [15]
active: [2] 9.92 µM and 10.9 µM and 50 µM | [4] 18.3 µM and 976 nM | [8] 13.2 µM and 13 µM and 12.9 µM | [9] 19.6 µM | [10] 16.5 µM and 23 µM and 22.3 µM | [14] 20 µM and 27.8 µM and 26.9 µM

COC(=O)c1ccc(CNS(C)(=O)=O)cc1S(=O)(=O)NC(=O)Nc1nc(OC)cc(OC)n1
not listed: [15]
inactive: all other assays above

CCCCOC(=O)[C@@H](C)Oc1ccc(Oc2ccc(C(F)(F)F)cn2)cc1
active: [8] 50 µM
not listed: [15] | [16] | [20]
inactive: all other assays above

C=CCOC(Cn1ccnc1)c1ccc(Cl)cc1Cl (configuration not stated)
active: [4] 17.4 µM | [6] 84.4 µM | [7] 24.5 µM | [8] 4.84 µM | [12] 6.99 µM
not listed: [15] | [18] | [20]
inactive: all other assays above

CCCCC(CC)CN1C(=O)C2C3C=CC(C3)C2C1=O (configuration not stated)
active: [4] 50 µM | [7] 68.5 µM | [17] 50 µM | [8] 3.79 µM | [19] 50 µM | [9] 34 µM
not listed: [15] | [16]
inactive: all other assays above

CSC(=O)c1cccc2nnsc12
active: [8] 49.4 µM
not listed: [16]
inactive: all other assays above

CCCOC(=O)c1ccc(C(=O)OCCC)nc1
active: [19] 23.1 µM
not listed: [9] | [18]
inactive: all other assays above

C#C[C@]1(O)CC[C@H]2[C@@H]3CCC4=CC(=O)CC[C@@H]4[C@H]3CC[C@@]21CC
inactive: [1] | [2] | [16] | [3] | [4] | [5] | [7] | [18] | [19] | [9] | [10] | [11] | [12] | [20] | [13] | [14] | [15]
active: [4] 3.15 µM | [8] 5.07 µM [middle of 5 runs]

CCCN(CCC)C(=O)SCC
not listed: [15] | [19] | [20]
inactive: all other assays above

COc1nc(C)nc(NC(=O)NS(=O)(=O)c2ccccc2OCCCl)n1
active: [8] 34.2 µM and 5.58 µM
not listed: [15] | [18]
inactive: all other assays above

COC(=O)CSc1cc(N=c2sc(=O)n3n2CCCC3)c(F)cc1Cl
active: [8] 9.92 µM | [19] 10.4 µM
not listed: [15] | [18] | [20]
inactive: all other assays above

CCOC(=O)COc1cc(-n2ncc(C(F)(F)F)c(C)c2=O)c(F)cc1Cl
active: [8] 28.5 µM
not listed: [15] | [16] | [20]
inactive: all other assays above
